A selection: hits, their analogues and other compounds. The true share with any hit is near 6.3%.
A340 absorber: compound absorbs light at 340 nm | compound absorbance at 340 nm, fold over control | fold change at 10 µM | 65,000 tested, under 10 active | AID 708;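 active = at 10 µM dose, initial 340 nm absorbance at least 2 fold that of control wells; inactive = change under 2 fold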;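 also: initial absorbance extrapolated from kinetic A340 decline of NADH oxidation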
NADH enzymes: blocks coupling enzymes of NAD/NADH assays. coupled PK/LDH NADH assays, four targets. IC50, µM (top dose mostly 10 µM). hit rate 0.02% among 65,000. AID 774;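 active = single-dose screening hits from any of four coupled enzyme assays that gave an IC50 when retested across doses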;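 also: the DPM-DC format reads NADH fluorescence rather than 340 nm absorbance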
Spn MK inh: inhibitors of Streptococcus pneumoniae mevalonate kinase. hit rate 0.48% among 65,000. purified MK, PK/LDH-coupled NADH absorbance 340 nm. inhibition, % at 10 µM;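 active = ranked among the strongest by inhibition in the single 10 µM screen, a fixed top-ranked set picked for dose follow-up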
Spn PMK inh: inhibitors of Streptococcus pneumoniae phosphomevalonate kinase; purified PMK, PK/LDH-coupled NADH absorbance 340 nm; inhibition, % at 10 µM; AID 539; hit rate 0.49% among 65,000;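 active = top-ranked compounds by inhibition in the single 10 µM screen, taking a fixed number of the strongest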
Spn DPM-DC inh: inhibitors of Streptococcus pneumoniae diphosphomevalonate decarboxylase | purified DPM-DC, PK/LDH coupled NADH fluorescence | calls only at 10 µM | hit rate 0.49% among 65,000;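 active = the 320 compounds with the highest percent inhibition in the single-dose primary screen, excluding strongly autofluorescent ones, cut at about 32% in these data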;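 also: kinetic rate of NADH fluorescence loss reporting ADP formed by the decarboxylase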
Autofluor 339: intrinsic fluorescence of library compounds, ex339/em460 – biochemical, MLSMR library, data from DPM-DC assay, artefact control, profiling panel; compound autofluorescence, ex339/em460 nm, NADH buffer; active compounds read high; 1 = no-compound wells, NADH background; fluorescence fold increase at 10 µM; hit rate 5.5% among 65,000;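 active = at 10 µM, mean starting fluorescence two-fold or more over control wells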;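 also: signal is the first read of a kinetic run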
Numbers stand for hits; n = inactive; x = no result shown; + = active, no number.

SMILES	A340 absorber	NADH enzymes	Spn MK inh	Spn PMK inh	Spn DPM-DC inh	Autofluor 339
COc1ccc(Cn2c(C)nc3c(c2=O)c2nc4ccccc4nc2n3Cc2ccco2)cc1	n	n	n	n	n	n
CCCc1cc(=O)oc2cc(C)c(CN3CCCC3)c(O)c12	n	n	n	n	n	n
COc1cc2c(cc1OC)C(c1cc3cc(OC)c(OC)cc3[nH]c1=O)N(C(=O)C1CC1)CC2 (stereo not given)	n	n	n	n	n	2.59
COc1ccccc1C(=O)N1CCN(c2ccccn2)CC1	n	n	n	n	n	n
Nc1cc(C(F)(F)F)ccc1C(=O)O	n	n	n	n	x	2.1
CC(C)c1nc2sc3c(SCC(=O)NCc4ccco4)ncnc3c2c2c1CCC2	n	n	n	n	n	n
COc1ccc2[nH]c(=O)c(CN(Cc3ccccc3OC)Cc3nnnn3CC3CCCO3)cc2c1 (stereo not given)	n	n	n	n	n	2.26
Cc1ccc2nc(C(O)C(O)c3nc4ccc(C)cc4[nH]3)[nH]c2c1 (stereo not given)	n	n	n	n	n	n
COC(=O)Cn1c(CCC(=O)O)ccc1-c1ccccc1	n	n	n	n	x	2.2
Cc1cc(NS(=O)(=O)c2ccc(NC(=O)C(C)Oc3ccc4c(C)cc(=O)oc4c3)cc2)no1 (stereo not given)	n	n	n	n	n	2.05
COC(=O)c1cc(OC)c(OC)cc1NC(=O)c1c(-c2ccccc2Cl)noc1C	n	n	n	n	n	n
COC(=O)c1ccc2ccn(CC(=O)NC(C)C)c2c1	n	n	n	n	x	2.06
Cc1cccc2cc3c(NC(=O)CC(C)C)nn(C)c3nc12	n	n	n	n	n	2.9
COC(=O)c1nc(-c2ccccc2)oc1N(C)C	n	n	n	n	x	3.83
O=C(NCCc1ccc(Cl)cc1)C1CCN(S(=O)(=O)N2CCC3(CC2)OCCO3)CC1	n	n	n	n	n	n
CC1=NC(C(F)(F)F)(C(F)(F)F)C2=C(CC(C)(C)CC2=O)N1Cc1ccco1	n	n	n	n	n	n
CCCS(=O)(=O)n1nc(-c2ccc(OC)cc2OC)cc1N	n	n	n	n	n	n
CCOc1ccc(-c2nc(-c3ccccc3)no2)cc1OCC	n	n	n	n	n	n
CCOC(=O)Nc1sc2c(c1C(=O)OCC)CCC2	n	n	n	n	n	n
O=C(NCc1cccs1)c1cnc2ccccn2c1=O	n	n	n	n	n	2
O=C(OCn1nnc2ccccc2c1=O)c1ccc2c(=O)n3c(nc2c1)CCC3	n	n	n	n	n	n
N#Cc1nc(-c2cccs2)oc1NCCCN1CCOCC1	n	n	n	n	x	2.3
CS(=O)(=O)N1CCN(C(=O)CCC2CCCC2)CC1	n	n	n	33.0	n	n
c1ccc(N2CCN(c3cnccn3)CC2)nc1	n	n	n	n	+	n
O=C(CCn1c(=S)[nH]c2ccccc2c1=O)N1CCN(c2ccccn2)CC1	n	n	n	n	n	n
SMILES	A340 absorber	NADH enzymes	Spn MK inh	Spn PMK inh	Spn DPM-DC inh	Autofluor 339
Cc1ccc(C)c(-c2nc3ccc(N)cc3[nH]2)c1	n	n	n	n	x	2.97
CCOC(=O)c1c(NC(=O)C(F)(OC)C(F)(F)F)sc(C(=O)N2CCCCC2)c1C (stereo not given)	n	n	n	n	n	n
COC(=O)CC1SC(=O)NC1=Nc1ccccc1 (stereo not given)	n	n	n	n	+	n
CCc1ccc(OCC(=O)Nc2ccc(-c3nc4ccccc4o3)c(O)c2)cc1	n	n	n	n	x	2.2
COc1cccc(CNC(=O)C2CCCN(c3nn4c(=O)cc(C)nc4s3)C2)c1 (stereo not given)	n	n	n	27.0	n	n
COc1ccc(-c2[nH]ncc2-c2cnn(-c3ccccc3)c2)c(O)c1	n	n	n	n	n	n
COc1cccc(N2CCN(Cc3coc4c(Cl)cc(Cl)cc4c3=O)CC2)c1	n	n	n	n	n	n
O=C1OC(Nc2ccc(Br)cn2)c2ccccc21 (stereo not given)	n	n	n	n	n	n
O=C(c1nc2n(n1)C(c1ccc(Cl)cc1)C=C(c1ccccc1)N2)N1CCOCC1 (stereo not given)	n	n	n	n	n	n
CCOC(=O)Cc1nnc(Nc2cccc(O)c2)c2ccccc12	n	n	n	n	n	n
Cc1oc2c(O)c(O)ccc2c(=O)c1-c1cnn(-c2ccccc2)c1	n	n	n	n	n	n
COc1ccc(N=c2oc3cc(O)ccc3cc2C(=O)NCC2CCCO2)cc1 (stereo not given)	n	n	n	n	n	2.9
CCSc1nnc(NC(=O)CSc2nnc(Cc3cccn3C)n2-c2ccc(C)cc2)s1	n	n	n	n	n	n
COCCNC(=O)c1ccc2c(c1)nc(C)n2-c1cc(OC)c(OC)c(OC)c1	n	n	n	n	n	n
COc1cccc2cc(-c3nc(-c4cccs4)cs3)c(=O)oc12	n	n	n	n	x	4.58
COc1cc2ccccc2cc1C(=O)Nc1cccnc1	n	n	n	n	n	n
CCN1CCN(C(=O)c2cc3cc4cc(OC)ccc4nc3s2)CC1	n	n	n	n	n	2.77
CC1CCN(CCCNC(=O)Cc2c(C(=O)O)n(C)c3ccccc23)CC1	n	n	n	n	n	n
O=C(Nc1ccc2c(c1)CCC2)C1COc2ccccc2O1 (stereo not given)	n	n	n	n	n	2.11
O=C(COc1cnc2ccccc2n1)NCCC1=CCCCC1	n	n	n	n	+	n
CC1(C)Cc2c(sc3nc(SCC(=O)O)[nH]c(=O)c23)CO1	n	n	n	n	n	n
Cc1cccc(-n2c(=O)[nH]c3c(C(N)=O)nc(-c4ccccc4Cl)nc32)c1	n	n	n	n	x	2.15
COCCNc1oc(-c2ccc(F)cc2)nc1C#N	n	n	n	n	x	2.4
O=c1c2c(nc3c(-c4ccc(Cl)cc4)c[nH]n13)CCCC2	n	n	n	n	x	4.1
O=C(Nc1cccc2nsnc12)c1ccc(F)cc1	n	n	n	n	n	n
SMILES	A340 absorber	NADH enzymes	Spn MK inh	Spn PMK inh	Spn DPM-DC inh	Autofluor 339
CCN(CC)CCOC(=O)c1ccc(N=CC2=C(O)CC(C)(C)CC2=O)cc1	n	n	n	n	+	n
CC1Cc2ccccc2N1S(=O)(=O)c1cccc2nsnc12 (stereo not given)	n	n	n	n	n	n
COCCCn1c(-c2ccccc2)nc2ccccc2c1=O	n	n	n	n	n	n
Cn1c(=O)n(CCc2ccccc2)c(=O)c2c1nc1n2CCN1c1ccccc1	n	n	n	n	n	n
O=C(c1ccc2nc(N3CCOCC3)sc2c1)N1CCC2(CC1)OCCO2	n	n	n	n	n	n
O=C(c1ccc(-c2ccccc2)cc1)N1CCN(c2ncccn2)CC1	n	n	n	n	n	n
